Measured values reported in PubChem BioAssay (Tox21).
Records with an inconclusive call do not appear. Active and inactive are the calls of the source. The call rests on the fitted dose curve; in most records, active means well fitted curve in the direction sought with a large enough effect in the repeat runs; inconclusive means weak or mixed curves; inactive means no such curve, though single readings can be large; an effect the other way counts as inactive or inconclusive.

Columns and labels:
[1] = qHTS RealTime-Glo MT Cell Viability Assay in HepG2 cells - 40 hour (AID 1224870); further: nearly all actives have a fitted effect of over 50% in size
Outline: (§1)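 HepG2 cells (600/well) mixed with RealTime-Glo MT reagent, settled 5 h at 37 C/5% CO2 before compound addition. Nonlytic NanoLuc luminescence from viable-cell prosubstrate reduction read repeatedly during 40 h treatment at 37 C.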

[2] = A CellTox Green Cytotoxicity Assay to monitor cytotoxicity in HEK293 cells - 40 hour (AID 1224871); further: nearly all actives have a fitted effect of over 45% in size
Outline: (§2)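 Cytotoxicity was tracked continuously in HEK293 cells by a DNA-binding dye excluded from viable cells. Compounds were transferred in DMSO 5 h after seeding; fluorescence was recorded at intervals up to 40 h.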

[3] = qHTS RealTime-Glo MT Cell Viability Assay in HEK293 cells - 16 hour (AID 1224872); further: top concentration of the series differs between compounds; nearly all actives have a fitted effect of over 50% in size
Outline: (§3)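 Tox21 10K qHTS, HEK293, 600 cells/well, RealTime-Glo reagent co-dispensed with cells; 5 h preincubation, compound by pintool, 37 C, luminescence at 0–40 h.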

[4] = qHTS RealTime-Glo MT Cell Viability Assay in HepG2 cells - 8 hour (AID 1224873); further: nearly all actives have a fitted effect of over 55% in size
Outline: as §1

[5] = qHTS RealTime-Glo MT Cell Viability Assay in HEK293 cells - 40 hour (AID 1224874); conditions: RealTime-Glo luminescence; max response: hits give low values; further: nearly all actives have a fitted effect of over 50% in size
Outline: (§4)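 Nonlytic bioluminescent viability monitoring. HEK293 at 600 cells/well with reagent; 5 h settle; compound transfer by pintool; plates held at 37 C and read at set time points.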

[6] = A CellTox Green Cytotoxicity Assay to monitor cytotoxicity in HEK293 cells - 24 hour (AID 1224875); further: series mostly up to about 77 µM; nearly all actives have a fitted effect of over 45% in size
Outline: as §2

[7] = A CellTox Green Cytotoxicity Assay to monitor cytotoxicity in HepG2 cells - 16 hour (AID 1224876); further: nearly all actives have a fitted effect of over 45% in size
Outline: (§5)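 Real-time, homogeneous cytotoxicity readout: dead-cell DNA staining by CellTox Green in HepG2 monolayers, fluorescence measured at timed intervals up to 40 h of continuous compound exposure.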

[8] = qHTS RealTime-Glo MT Cell Viability Assay in HepG2 cells - 32 hour (AID 1224877); further: nearly all actives have a fitted effect of over 55% in size
Outline: (§6)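 Cells + NanoLuc/prosubstrate dispensed (600 cells/well) → 5 h at 37 C/5% CO2 → compounds in DMSO transferred → 40 h incubation at 37 C, luminescence read at 0, 8, 16, 24, 32, 40 h.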

[9] = A CellTox Green Cytotoxicity Assay to monitor cytotoxicity in HepG2 cells - 24 hour (AID 1224878); further: nearly all actives have a fitted effect of over 45% in size
Outline: as §5

[10] = A CellTox Green Cytotoxicity Assay to monitor cytotoxicity in HepG2 cells - 40 hour (AID 1224879); further: nearly all actives have a fitted effect of over 40% in size
Outline: as §5

[11] = qHTS RealTime-Glo MT Cell Viability Assay in HEK293 cells - 0 hour (AID 1224880)
Outline: as §4

[12] = A CellTox Green Cytotoxicity Assay to monitor cytotoxicity in HEK293 cells - 32 hour (AID 1224881); further: nearly all actives have a fitted effect of over 40% in size
Outline: as §2

[13] = A CellTox Green Cytotoxicity Assay to monitor cytotoxicity in HepG2 cells - 0 hour (AID 1224882); further: nearly all actives have a fitted effect of over 35% in size
Outline: as §5

[14] = A CellTox Green Cytotoxicity Assay to monitor cytotoxicity in HepG2 cells - 32 hour (AID 1224883); further: nearly all actives have a fitted effect of over 50% in size
Outline: as §5

[15] = A CellTox Green Cytotoxicity Assay to monitor cytotoxicity in HEK293 cells - 8 hour (AID 1224884); further: nearly all actives have a fitted effect of over 35% in size
Outline: as §2

[16] = qHTS RealTime-Glo MT Cell Viability Assay in HepG2 cells - 16 hour (AID 1224885); further: nearly all actives have a fitted effect of over 50% in size
Outline: as §6

[17] = qHTS RealTime-Glo MT Cell Viability Assay in HEK293 cells - 24 hour (AID 1224886)
Outline: as §3

[18] = qHTS RealTime-Glo MT Cell Viability Assay in HEK293 cells - 8 hour (AID 1224887)
Outline: as §4

[19] = A CellTox Green Cytotoxicity Assay to monitor cytotoxicity in HEK293 cells - 16 hour (AID 1224888); further: nearly all actives have a fitted effect of over 35% in size
Outline: as §2

[20] = qHTS RealTime-Glo MT Cell Viability Assay in HepG2 cells - 0 hour (AID 1224889); further: nearly all actives have a fitted effect of over 50% in size
Outline: as §6
On the % scale 0 is the no-effect control and ±100 the full control effect.

CCCCOc1ccc(N)cc1
inactive: Potency [1] | Potency [2] | Potency [3] | outcome [4] | max response [5] 0.387% | Potency [6] | Potency [7] | Potency [8] | Potency [9] | Potency [10] | Potency [11] | Potency [12] | Potency [13] | Potency [14] | Potency [15] | outcome [16] | Potency [17] | Potency [18] | Potency [19] | Potency [20]

CCOC(OCC)OCC
inactive: Potency [1] | Potency [2] | Potency [3] | outcome [4] | max response [5] -1.36% | Potency [6] | Potency [7] | Potency [8] | Potency [9] | Potency [10] | Potency [11] | Potency [12] | Potency [13] | Potency [14] | Potency [15] | outcome [16] | Potency [17] | Potency [18] | Potency [19] | Potency [20]

NC(=O)c1cc[n+](CC2=C(C(=O)[O-])N3C(=O)[C@@H](NC(=O)Cc4cccs4)[C@H]3SC2)cc1
inactive: Potency [1] | Potency [2] | Potency [3] | outcome [4] | max response [5] 4.75% | Potency [6] | Potency [7] | Potency [8] | Potency [9] | Potency [10] | Potency [11] | Potency [12] | Potency [13] | Potency [14] | Potency [15] | outcome [16] | Potency [17] | Potency [18] | Potency [19] | Potency [20]

CC[C@H](NC(C)C)[C@H](O)c1ccc(O)c2[nH]c(=O)ccc12
inactive: Potency [1] | Potency [2] | Potency [3] | outcome [4] | max response [5] 5.21% | Potency [6] | Potency [7] | Potency [8] | Potency [9] | Potency [10] | Potency [11] | Potency [12] | Potency [13] | Potency [14] | Potency [15] | outcome [16] | Potency [17] | Potency [18] | Potency [19] | Potency [20]

CC(C)CCCCCCCOC(=O)c1ccc(C(=O)OCCCCCCCC(C)C)c(C(=O)OCCCCCCCC(C)C)c1
inactive: Potency [1] | Potency [2] | Potency [3] | outcome [4] | max response [5] 11.4% | Potency [6] | Potency [7] | Potency [8] | Potency [9] | Potency [10] | Potency [11] | Potency [12] | Potency [13] | Potency [14] | Potency [15] | outcome [16] | Potency [17] | Potency [18] | Potency [19] | Potency [20]

FC1(F)C(F)(F)C(F)(F)C2(F)C(F)(C1(F)F)C(F)(F)C(F)(F)C1(F)C(F)(F)C(F)(F)C(F)(F)C(F)(F)C12F (configuration not stated)
inactive: Potency [1] | Potency [2] | Potency [3] | outcome [4] | max response [5] 0.279% | Potency [6] | Potency [7] | Potency [8] | Potency [9] | Potency [10] | Potency [11] | Potency [12] | Potency [13] | Potency [14] | Potency [15] | outcome [16] | Potency [17] | Potency [18] | Potency [20]

CC(C)C/C=C(\C=O)c1ccccc1
inactive: Potency [1] | Potency [2] | Potency [3] | outcome [4] | max response [5] 10% | Potency [6] | Potency [7] | Potency [8] | Potency [9] | Potency [10] | Potency [11] | Potency [12] | Potency [13] | Potency [14] | Potency [15] | outcome [16] | Potency [17] | Potency [18] | Potency [19] | Potency [20]

O=c1[nH]nc(-c2ccc([N+](=O)[O-])o2)o1
inactive: Potency [1] | Potency [2] | Potency [3] | outcome [4] | max response [5] -1.91% | Potency [6] | Potency [7] | Potency [8] | Potency [9] | Potency [10] | Potency [11] | Potency [12] | Potency [13] | Potency [14] | Potency [15] | outcome [16] | Potency [17] | Potency [18] | Potency [19] | Potency [20]

Cc1ccccc1CCO
inactive: Potency [1] | Potency [2] | Potency [3] | outcome [4] | max response [5] 5.71% | Potency [6] | Potency [7] | Potency [8] | Potency [9] | Potency [10] | Potency [11] | Potency [12] | Potency [13] | Potency [14] | Potency [15] | outcome [16] | Potency [17] | Potency [18] | Potency [19] | Potency [20]

C[C@H]1C[C@H]2[C@@H]3CCC4=CC(=O)C=C[C@]4(C)[C@@]3(F)[C@@H](O)C[C@]2(C)[C@@]1(O)C(=O)COP(=O)(O)O
inactive: Potency [1] | Potency [2] | Potency [3] | outcome [4] | max response [5] -11.1% | Potency [6] | Potency [7] | Potency [8] | Potency [9] | Potency [10] | Potency [11] | Potency [12] | Potency [13] | Potency [14] | Potency [15] | outcome [16] | Potency [17] | Potency [18] | Potency [19]

COc1ccc(/C=C/S(=O)(=O)NC(=O)c2ccc(C)cc2Cl)cc1
inactive: Potency [1] | Potency [2] | Potency [3] | outcome [4] | max response [5] -7.95% | Potency [6] | Potency [7] | Potency [8] | Potency [9] | Potency [10] | Potency [11] | Potency [12] | Potency [13] | Potency [14] | Potency [15] | outcome [16] | Potency [17] | Potency [19] | Potency [20]

CC(=O)Nc1ccn(C2COC(COC(=O)c3ccccc3)O2)c(=O)n1 (configuration not stated)
inactive: Potency [1] | Potency [2] | Potency [3] | outcome [4] | max response [5] 3.96% | Potency [6] | Potency [7] | Potency [8] | Potency [9] | Potency [10] | Potency [11] | Potency [12] | Potency [13] | Potency [14] | Potency [15] | outcome [16] | Potency [17] | Potency [19] | Potency [20]

CC(CCl)OC(C)CCl (configuration not stated)
inactive: Potency [1] | Potency [2] | Potency [3] | outcome [4] | max response [5] -1.61% | Potency [6] | Potency [7] | Potency [8] | Potency [9] | Potency [10] | Potency [11] | Potency [12] | Potency [13] | outcome [16] | Potency [17] | Potency [18] | Potency [19] | Potency [20]

CC(=O)Oc1cccc2c1C(=O)c1c(OC(C)=O)cc(C(=O)O)cc1C2=O
inactive: Potency [1] | Potency [2] | Potency [3] | outcome [4] | max response [5] -10.8% | Potency [6] | Potency [7] | Potency [8] | Potency [9] | Potency [10] | Potency [11] | Potency [12] | Potency [13] | Potency [14] | outcome [16] | Potency [17] | Potency [19] | Potency [20]
